# Measurements: PubChem BioAssay (NCI)
# This is part of a sample that, as a whole, favours compounds with a hit. Of some 83,000 tested, about 20% had one in any assay.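 The endpoint reported here, percent growth, reads 100 for growth as untreated, 0 for no net growth and -100 for all cells dead.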 Values without a mark were called inactive. Active and inactive are the calls of the source. The calls were made as follows: active = growth percent below 10; inactive = the rest.
# Key:
# Test in all cases: NCI-60 one-dose screen, 48 h (100 = growth as untreated, 0 = no growth, -100 = all killed)
# Details in all cases: 10 µM unless noted
# HCT-15 colon = system: HCT-15 colon
# HT29 colon = system: HT29 colon
# SNB-75 CNS = system: SNB-75 CNS
# SNB-19 CNS = system: SNB-19 CNS
# U251 CNS = system: U251 CNS
# SK-MEL-5 melanoma = system: SK-MEL-5 melanoma
# UACC-62 melanoma = system: UACC-62 melanoma
# LOX IMVI melanoma = system: LOX IMVI melanoma
# SK-MEL-28 melanoma = system: SK-MEL-28 melanoma
# SK-MEL-2 melanoma = system: SK-MEL-2 melanoma
# EKVX NSCLC = system: EKVX NSCLC
# SN12C renal = system: SN12C renal
# UO-31 renal = system: UO-31 renal
# TK-10 renal = system: TK-10 renal
# ACHN renal = system: ACHN renal
# CAKI-1 renal = system: CAKI-1 renal
# A498 renal = system: A498 renal
# CCRF-CEM leukemia = system: CCRF-CEM leukemia
# MOLT-4 leukemia = system: MOLT-4 leukemia
# PC-3 prostate = system: PC-3 prostate
Structure (SMILES),growth (HCT-15 colon),growth (HT29 colon),growth (SNB-75 CNS),growth (SNB-19 CNS),growth (U251 CNS),growth (SK-MEL-5 melanoma),growth (UACC-62 melanoma),growth (LOX IMVI melanoma),growth (SK-MEL-28 melanoma),growth (SK-MEL-2 melanoma),growth (EKVX NSCLC),growth (SN12C renal),growth (UO-31 renal),growth (TK-10 renal),growth (ACHN renal),growth (CAKI-1 renal),growth (A498 renal),growth (CCRF-CEM leukemia),growth (MOLT-4 leukemia),growth (PC-3 prostate)
N#Cc1ccc(C(=O)CSc2nc3c(c(Nc4ccc(S(N)(=O)=O)cc4)n2)CCC3)cc1,49.9%,55.8%,8.38% (active),-13.3% (active),-85.2% (active),71.9%,83.1%,1.66% (active),48.5%,87.4%,49.8%,35.3%,66.8%,55.2%,10.9%,39.1%,137%,81.1%,73.3%,–
CC[C@@]12CC(C(=O)OC)=C3Nc4cc5c(cc4[C@@]34CCN(C[C@H]3O[C@H]31)[C@@H]24)[C@@H]1[C@H](O5)[C@@H](O)[C@@]2(CC)CC(C(=O)OC)=C3Nc4cc(O)ccc4[C@@]34CCN1[C@@H]24,-51.6% (active),-14% (active),-34.4% (active),-43.8% (active),–,-90.2% (active),-57.8% (active),-84.4% (active),-47.3% (active),-70.4% (active),-14.9% (active),-16.8% (active),-66.2% (active),-41.1% (active),-26.4% (active),–,-77.1% (active),2.67% (active),-15.9% (active),15.9%
C[C@@H](Nc1c(C#N)cnc2ccc(-c3cnc4[nH]ncc4c3)cc12)c1ccccc1,8.64% (active),79.5%,-26.9% (active),30.7%,–,-67.5% (active),-16% (active),16%,15.4%,-24.8% (active),-31.9% (active),11.3%,8.19% (active),-6.48% (active),4.37% (active),4.1% (active),-40.2% (active),0.263% (active),-34.5% (active),13.4%
CCCCCCCCc1ccc(C(=O)Nc2cccc(O)c2)cc1,47.4%,78.7%,103%,83%,77.5%,46.6%,69.4%,64.7%,83.4%,83.8%,66.4%,65.4%,34.4%,106%,57.3%,77.8%,–,0.746% (active),35.5%,–
NNc1ncnc2sc3c(c12)CCN(Cc1ccccc1)C3,32.9%,20.7%,80.7%,69.4%,–,48%,53.1%,39.7%,73%,82%,36%,57%,51.7%,93.5%,57.4%,56.4%,–,15.8%,19.7%,59.5%
Nc1cc(-c2c[nH]c3ccc(Cl)cc23)nc2cc(-c3c[nH]c4ccccc34)nn12,-87.1% (active),-59.7% (active),19.4%,-59.5% (active),–,-87% (active),-82.7% (active),-94.6% (active),-66.9% (active),-45.8% (active),-23.7% (active),6.54% (active),-4.79% (active),-7.78% (active),0.126% (active),–,-14% (active),-16.6% (active),-27.4% (active),-12% (active)
O=C(NC(=S)N1CCN(c2ncnc3c2cnn3-c2ccccc2)CC1)c1ccc(Br)cc1,58.3%,86.4%,7.89% (active),46.6%,–,75%,60.6%,41.1%,77.1%,87.4%,76.4%,48.4%,70.7%,127%,69.2%,47.8%,104%,81.2%,81.5%,64.8%
O=c1c(-c2nc(-c3ccccc3)c(-c3ccccc3)[nH]2)coc2ccc(F)cc12,24.3%,68.1%,39%,38.8%,–,47.7%,49.9%,65.9%,69.6%,62.9%,25.7%,68.9%,40.4%,94.3%,51%,64.9%,109%,49%,23.6%,41.9%
Cc1ccc(C(=O)C[n+]2cccc3c4ccccc4ccc32)cc1,56.8%,12.5%,43%,25.9%,–,-88.8% (active),32.2%,-24.2% (active),44.5%,36.5%,28.9%,14.7%,29.7%,41.3%,50.6%,53.2%,75.2%,28.1%,14.4%,18.7%
O=C(Nc1nc2ccccc2s1)Nc1ccccc1Cl,94.3%,98.5%,20.4%,70.4%,–,95.3%,93.8%,79.4%,102%,99.9%,64.5%,83.9%,66.8%,84.7%,49.3%,45.2%,162%,97.5%,107%,85.3%
CCOC(=O)/C(F)=C/C1CC1C1CCN(C(=O)OC(C)(C)C)CC1 (configuration not stated),89.2%,77.9%,93.9%,96.5%,–,69.3%,93.6%,103%,119%,110%,74.4%,62.6%,81.6%,104%,97.4%,93.7%,127%,104%,106%,96.3%
COC(=O)c1cc(C(=O)C(F)(F)F)n2c3ccccc3c3ccccc3c12,93.8%,96.1%,6.37% (active),67.8%,–,95.8%,69.3%,77.2%,111%,97.6%,78.3%,53.1%,39%,73.7%,18.2%,43.1%,120%,97.6%,97.4%,66.8%
O=C1CC(c2ccc(I)cc2)OC2C=Cc3ccccc3C12 (configuration not stated),94.9%,90.7%,111%,101%,99.5%,104%,78.9%,99.6%,116%,98.8%,82.9%,99%,85.8%,139%,109%,91.7%,119%,94.4%,96%,–
Cc1ccc2nc(SCc3ccccc3F)n(-c3ccccc3)c(=O)c2c1,83.3%,78.7%,156%,96.8%,–,93.9%,74.3%,84.9%,–,102%,59.9%,90.6%,83.7%,90.2%,92.9%,83.3%,137%,73%,73.3%,77.9%
O=C(N=Nc1c(O)[nH]c2ccc(Cl)cc12)c1ccc2nc(-c3ccc(Cl)cc3)[nH]c2c1,78.6%,16.9%,-21.3% (active),-52.2% (active),-88.3% (active),66.8%,-59% (active),-100% (active),-79.3% (active),11.8%,29.9%,-10.4% (active),87.3%,52.3%,73.4%,82.8%,–,3.93% (active),6.71% (active),–
CCCCNc1ccc2c3c(cccc13)C(=O)N(c1cccc(-c3nn(-c4ccccc4)cc3-c3nc4ccccc4s3)c1)C2=O,108%,114%,92.8%,106%,110%,96.3%,88.3%,94.4%,101%,98.1%,96.4%,101%,70.4%,110%,96.3%,82.2%,–,105%,113%,–
